Measured values published in PubChem BioAssay (Tox21).
Inconclusive results are not listed. Entries that show only a call come without a potency. Unmarked numbers belong to inactive results. The source made the active and inactive calls. Calls come from the whole dose curve.

test: Nuclear factor erythroid 2-related factor 2/antioxidant responsive element (Nrf2/ARE) small molecule agonists: luciferase reporter gene qHTS assay in human keratinocytes (AID 1919969); settings: KeratinoSens HaCaT ARE-luciferase, luminescence, 24 h; series mostly up to 92.4 µM; note: nearly all actives have a fitted effect of over 35% in size
Description: National Center for Advancing Translational Sciences [NCATS]
Division of Preclinical Innovation [DPI]
U.S. Environmental Protection Agency [EPA]
National Institutes of Environmental Health Sciences [NIEHS]
National Toxicology Program [NTP]
U.S. Food and Drug Administration [FDA]
Oxidative stress has been implicated in the pathogenesis of a variety of diseases ranging from cancer to neurodegeneration. The antioxidant response element (ARE) signaling pathway plays an important role in the amelioration of oxidative stress. The KeratinoSens (Givaudan, Switzerland) is an in vitro test method which quantifies luciferase induction as a measure of activation of Keap1-Nrf2-antioxidationt/electrophile response element (ARE) dependant pathway in HaCaT human keratinocytes stably transfected with a selectable plasmid. The KeratinoSens assay is a cell-based assay with a reporter cell line to detect potential skin sensitizers by their ability to induce the Nrf2/ARE-response. The activation of the report gene under culture conditions can be detected by ONE-Glo Luciferase Assay System (Promega, Madison, WI). This cell line has been used to screen the Tox21 10K compound library to identify agonists that induce oxidative stress. The cytotoxicity of the Tox21 compound library against the KS-ARE cell line was tested in parallel by measuring the cell viability using CellTiter- Fluor assay system (Promega, Madison, WI) in the same wells.
HaCaT derived cell line KeratinoSens were dispensed at 1,500 cells/5uL/well in 1536-well white wall/solid bottom plates using a Multidrop Combi (ThermoFisher Scientific, Waltham, MA) dispenser. After the assay plates were incubated at 37 C/5% CO2 for 5 h, 23 nL of compounds dissolved in DMSO, positive controls or DMSO only was transferred to the assay plate by a pintool workstation (Kalypsys, San Diego, CA). The plates were incubated at 37 C/5% CO2 for 23 h, followed by addition of 1uL/well of CellTiter-Fluor reagent into the assay plates using a Flying Reagent Dispenser (Aurora Discovery, San Diego, CA) for cell viability readout that measures cytotoxicity. After 1 h incubation at 37 C/5% CO2 the fluorescence intensity was measured using a ViewLux (PerkinElmer, Shelton, CT) plate reader. Then 4uL/well of One-Glo were added using a Flying Reagent Dispenser. After the plates were incubated at room temperature for 30 min, the luminescence intensity in the assay plates was measured using ViewLux plate reader.
Potency is the fitted concentration of half-maximal effect.

SMILES | Potency | activity, positive = activation
O=C(OCc1ccccc1)C(=O)OCc1ccccc1 | inactive | –
CCOc1ccccc1N | inactive | –
CC1(C)S[C@@H]2[C@H](NC(=O)C(c3ccccc3)S(=O)(=O)O)C(=O)N2[C@H]1C(=O)O (stereo not given in full) | inactive | –
CC(C)=CCC/C(C)=C/CC/C(C)=C/CCC(=O)OC/C=C(\C)CCC=C(C)C | inactive | –
O=S(=O)(O)c1ccc(O)c2ncccc12 | inactive | –
CCCC(=O)O[C@]1(C(=O)CC)CC[C@H]2[C@@H]3CCC4=CC(=O)CC[C@]4(C)[C@H]3[C@@H](O)C[C@@]21C | inactive | –
CSc1nc(NC2CC2)nc(NC(C)(C)C)n1 | inactive | –
Cc1c(C)n(CCN(C)C)c2ccc(C(=O)OCCN(C)C)cc12 | 29.8 µM (active) | –
CCCCCCCCOc1ccc(C(=O)O)cc1 | 60.4 µM (active) | –
CCc1cc(Cc2cc(CC)cc(C(C)(C)C)c2O)c(O)c(C(C)(C)C)c1 | inactive | –
O=S(O)(O)=S | – | -3.55% [at 8.39 µM]
CC/C=C\CCOC(=O)c1ccccc1O | inactive | –
Nc1ccc(C(=O)OCC(O)CO)cc1 (stereo not given) | inactive | –
O=CCCc1ccccc1 | inactive | –
CNCCC(Oc1ccccc1OC)c1ccccc1 (stereo not given) | inactive | –
CN[C@@H]1[C@H](O)[C@H](NC)[C@H]2O[C@@]3(O)C(=O)C[C@@H](C)O[C@H]3O[C@@H]2[C@H]1O | inactive | –
Cc1ccccc1CCO | inactive | –
CC1(C)S[C@@H]2[C@H](N=CN3CCCCCC3)C(=O)N2[C@H]1C(=O)O | inactive | –
C/C(=N/NC(=O)c1ccncc1)C(=O)O | inactive | –
Nc1c(CC(=O)O)cccc1C(=O)c1ccc(Br)cc1 | inactive | –

SMILES | Potency | activity, positive = activation
CCCCCCOC(=O)CCC | inactive | –
COc1ccccc1OCC(O)COC(N)=O (stereo not given) | inactive | –
CC(C)=CCC/C(C)=C/CC/C(C)=C/CO | 68.6 µM (active) | –
Cc1c(C)c2c(c(C)c1OC(=O)CCC(=O)OCCO)CC[C@@](C)(CCC[C@H](C)CCC[C@H](C)CCCC(C)C)O2 | inactive | –
O=C(O)Cc1ccc(-c2ccccc2)cc1 | inactive | –
CC(=O)Nc1cccc(C)c1 | inactive | –
CC(C)(O)c1coc(S(=O)(=O)NC(=O)Nc2c3c(cc4c2CCC4)CCC3)c1 | 61.1 µM (active) | –
Nc1ccc(Cl)cc1[N+](=O)[O-] | inactive | –
CCOC(=O)c1ccc(I)cc1 | inactive | –
Cc1nc(-c2ccc(OCC(C)C)c(C#N)c2)sc1C(=O)O | 0.0531 µM (active) | –
O=S1(=O)c2cccc3cccc(c23)N1CCCN1CCN(c2ccc(F)cc2)CC1 | inactive | –
CN1[C@@H]2CC[C@H]1CC(OC(=O)c1c[nH]c3ccccc13)C2 (stereo not given in full) | inactive | –
CC1=CCC(=C(C)C)CC1 | inactive | –
FC(F)(F)C(F)(F)C(F)(F)C(F)(F)C(F)(F)C(F)(F)C(F)(F)C(F)(F)Br | inactive | –
CO[C@H]1O[C@H](CO)[C@@H](O)[C@H](O)[C@H]1O | inactive | –
COC(=O)CCCC(=O)O | inactive | –
CCOc1ccc2ccccc2c1C(=O)N[C@@H]1C(=O)N2[C@@H]1SC(C)(C)[C@@H]2C(=O)O | inactive | –
CNCCc1ccccn1 | inactive | –
CCOC(=O)COC(=O)c1ccccc1C(=O)OCC | inactive | –
NS(=O)(=O)c1cc(C2(O)NC(=O)c3ccccc32)ccc1Cl (stereo not given) | inactive | –
